Results reported in PubChem BioAssay (NCATS).
Records with an inconclusive call do not appear. Activity calls are given as the source filed them. Calls come from the whole dose curve; as a rule, active = well fitted inhibition curve with a large enough effect; inconclusive = small, poorly fitted or top-dose-only effect; inactive = flat fitted curve, though single readings scatter.

Assays:
Test in all cases: qHTS profiling for inhibitors of Plasmodium falciparum proliferation (AID 504749); note: nearly all actives have a fitted effect of over 60% in size
Details in all cases: P. falciparum in erythrocytes, SYBR Green DNA, 72 h; series mostly up to 28.7 µM
CP268 = test system: CP268
Method in brief: (§1)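 Quantitative HTS: compounds pinned into medium, infected erythrocytes added (0.3% parasitemia, 2.5% hematocrit), 72 h culture at 37 C under 5% CO2. Saponin/Triton lysis with SYBR Green I, overnight RT, then fluorescence read.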

CP269 = test system: CP269
Method in brief: as §1

CP286 = test system: CP286
Method in brief: as §1

CP291 = test system: CP291
Method in brief: as §1

CP297 = test system: CP297
Method in brief: as §1

CP305 = test system: CP305
Method in brief: as §1

CP315 = test system: CP315
Method in brief: as §1

CP325 = test system: CP325
Method in brief: as §1

CP329 = test system: CP329
Method in brief: as §1

CP335 = test system: CP335
Method in brief: as §1

Measured: Potency

CN(C)C(=O)Oc1cccc([N+](C)(C)C)c1
inactive: all assays above

CCCCOCCOCCOCc1cc2c(cc1CCC)OCO2
inactive: all assays above

Nc1nc(N)c2nc(-c3ccccc3)c(N)nc2n1
not listed: CP335
inactive: all other assays above

CCN1CCC[C@H]1CNC(=O)c1c(O)c(Cl)cc(Cl)c1OC
inactive: all assays above

CSc1ccc(C(=O)c2[nH]c(=O)[nH]c2C)cc1
inactive: all assays above

CCN(CC)CC(=O)Nc1c(C)cccc1C
inactive: all assays above

FC(F)(F)c1ccccc1-n1ccnc1
inactive: all assays above

Brc1c(NC2=NCCN2)ccc2nccnc12
not listed: CP335
inactive: all other assays above

NC1=NCC2c3ccccc3Cc3ccccc3N12 (stereo not given)
not listed: CP329 | CP335
inactive: all other assays above

NS(=O)(=O)c1cc2c(cc1Cl)NC(C1CC3C=CC1C3)NS2(=O)=O (stereo not given)
inactive: all assays above

NC/C=C/C(=O)O
inactive: all assays above

Cc1cc(C)c(/C=C2\C(=O)Nc3ccccc32)[nH]1
inactive: all assays above

CC[N+](C)(C)c1cccc(O)c1
inactive: all assays above

O=C(CCNNC(=O)c1ccncc1)NCc1ccccc1
inactive: all assays above

C[C@]12CCC(=O)C=C1CC[C@@H]1[C@@H]2CC[C@@]2(C)[C@H]1CC[C@]2(O)C(=O)CO
inactive: all assays above

O=c1[nH]c(=O)n([C@H]2C[C@H](O)[C@@H](CO)O2)cc1Br
inactive: all assays above

CCCCNc1c(C(=O)OCC)c(C)nc2c1cnn2CC
not listed: CP335
inactive: all other assays above

C[N+](C)(C)CCOC(N)=O
inactive: all assays above

CC(N=C(NC#N)Nc1ccncc1)C(C)(C)C (stereo not given)
inactive: all assays above

CCN(CC)CCNC(=O)c1ccc(NC(C)=O)cc1
inactive: all assays above

CC(=O)[C@@]1(O)CC[C@H]2[C@@H]3CCC4=CC(=O)CC[C@]4(C)[C@H]3CC[C@@]21C
inactive: all assays above
